The whole screen tested about 330,000 compounds, of which about 1,900 (0.58%) were called active. Roughly 4% stayed inconclusive and do not appear here. Cut-off read from the data, not from the text of the source: inconclusive = inhibition above about 70% without an active follow-up result; inactive = below that. A selection follows. Entries with a potency or affinity are not part of this list.
Assay: M. tuberculosis growth inhibition, HTS (AID 449762);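 note: bacterial growth assessed after seven days of incubation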
Conditions: M. tuberculosis H37Rv growth inhibition, 7H9 media; at 25 µM; stronger effect = higher value

| Compound | inhibition |
| --- | --- |
| Cc1ccnc(NC(=O)c2cc3ccccc3oc2=O)c1 | 45.2% (inactive) |
| O=C(Nc1ccccn1)c1cc2ccccc2o1 | 3.67% (inactive) |
| O=C(CN1C(=O)NC2(CCCc3ccccc32)C1=O)NCCc1ccc(F)cc1 (centres undefined) | 1.6% (inactive) |
| O=C(CSc1ccccc1)N1CCN(c2ccc(F)cc2)CC1 | -5.77% (inactive) |
| COc1cccc(/C=C/C(=O)OCC(=O)Nc2ccc(N3CCOCC3)cc2)c1OC | -2.5% (inactive) |
| CC(C)OC(=O)CSc1nnc(CNc2nc(-c3ccccc3)cs2)n1C | 0.34% (inactive) |
| COC(=O)CSc1nnc(CNc2nc(-c3ccccc3)cs2)n1C | -7.67% (inactive) |
| COC(=O)[C@H](CC(C)C)NS(=O)(=O)N[C@@H](CC(C)C)C(=O)OC | -8.61% (inactive) |
| COC(=O)c1c(NC(=O)C(=O)N2CCCCC2)sc2c1CC(C)(C)OC2 | 5.56% (inactive) |
| CC1(C)Cc2c(sc(NC(=O)C(=O)N3CCCC3)c2C(=O)O)CO1 | 1.82% (inactive) |
| COc1ccc2ccc3c(c2c1)N=CC1(O3)N(C)c2ccccc2C1(C)C (centres undefined) | -4.4% (inactive) |
| COc1ccc(N2CCN(C(=O)COCC(=O)O)CC2)cc1 | -6.23% (inactive) |
| COc1ccc(C(=O)NCCS(=O)(=O)N2CCN(C(=O)c3ccco3)CC2)cc1 | -5.88% (inactive) |
| COc1ccc(C(=O)CSc2n[nH]c(=O)[nH]c2=O)cc1 | -1.42% (inactive) |
| O=C(CSc1n[nH]c(=O)[nH]c1=O)c1ccccc1 | 51.6% (inactive) |
| COc1ccc(NC(=S)NC2CCCCC2)c(OC)c1 | 4.99% (inactive) |
| CCOc1ccccc1C(=O)N1CCN=C1SCc1cccnc1 | 10.2% (inactive) |
| O=C(c1cc2ccccc2o1)N1CCN(S(=O)(=O)c2cccs2)CC1 | 0.69% (inactive) |
| O=C(c1ccco1)N1CCN(S(=O)(=O)c2ccc(Cl)s2)CC1 | -11.2% (inactive) |
| CCOC(=O)Cc1nnc(NC(=O)c2ccccc2OC)s1 | -7.9% (inactive) |
| N#Cc1ccc(S(=O)(=O)N2CCCN(c3nc4ccc(Cl)cc4s3)CC2)cc1 | -8.22% (inactive) |
| O=[N+]([O-])c1ccc(N2CCN(Cc3ccc(Br)o3)CC2)cc1 | 2.93% (inactive) |
| Clc1ccc(N2CCN(Cc3ccc(Br)o3)CC2)cc1 | 0.17% (inactive) |
| COc1ccc(N(CC(=O)N/N=C/c2ccco2)S(=O)(=O)c2ccccc2)cc1 | -4.51% (inactive) |

| Compound | inhibition |
| --- | --- |
| O=C(c1ccoc1)N1CCC(CO)(CCc2ccccc2)CC1 | -5.69% (inactive) |
| O=C(COc1ccccc1[N+](=O)[O-])Nc1ccccc1N1CCCCC1 | -4.5% (inactive) |
| COC(=O)c1c(C)[nH]c(C(=O)/C=C/c2ccccc2Cl)c1C | 3.39% (inactive) |
| O=C(COc1ccccc1)Nc1sc2c(c1C(=O)NCc1cccnc1)CCCC2 | -7.35% (inactive) |
| O=C(Nc1sc2c(c1C(=O)NCc1cccnc1)CCCC2)c1ccco1 | -2.45% (inactive) |
| O=C(Nc1c2c(nn1-c1ccc(F)cc1)CS(=O)(=O)C2)c1ccc2c(c1)OCO2 | -6.48% (inactive) |
| COc1ccc(C(=O)/C=C/c2cn(CC(O)CN3CCN(C)CC3)c3ccccc23)cc1OC (centres undefined) | 8.14% (inactive) |
| Cn1cc(/C=C/C(=O)c2ccccc2)c2ccccc21 | 58.1% (inactive) |
| Cc1cc(C)c(CN2CCC(n3nccc3NC(=O)CCOc3ccccc3)CC2)cc1C | 67.4% (inactive) |
| O=C(Nc1ccc(-c2ccccc2)cc1)c1ccccc1 | 9.06% (inactive) |
| COc1ccc(OCCN(C)CC(=O)Nc2c(C)cccc2C)cc1 | -3.93% (inactive) |
| Cc1c(C(=O)Nc2ccc(F)c(F)c2)oc2ccc(S(=O)(=O)N3CCCCC3)cc12 | 4.31% (inactive) |
| N=c1c2ccccc2nnn1-c1ccc(C(F)(F)F)cc1 | -1.84% (inactive) |
| Fc1ccc(Nc2ncnc3ccccc23)cc1 | 4.5% (inactive) |
| O=C(Nc1ncc2c(n1)-c1ccccc1OC2)c1ccc(Cl)cc1Cl | -7.91% (inactive) |
| CCCCc1ncc(CN2CCN(Cc3ccc(C)cc3)C(CCO)C2)[nH]1 (centres undefined) | 0.18% (inactive) |
| COc1ccc(NC(=O)C(=S)NC2CCCCC2)cc1 | 8.92% (inactive) |
| C=CCc1c(C)nc(C)nc1N/N=C/c1ccc(F)cc1 | 6.56% (inactive) |
| C=CCc1c(C)nc(C)nc1N/N=C/c1ccccc1 | -2.25% (inactive) |
| C#CCOCCOCCOCCNc1nc(N2CCN(C(=O)[C@H](CCC(=O)O)n3cc([C@@H](N)[C@H](C)CC)nn3)CC2)nc(N2CCN(C(=O)[C@H](CCC(=O)O)n3cc([C@@H](N)CCSC)nn3)CC2)n1 | 3.47% (inactive) |
| O=C1C=C(c2ccc3c(c2)oc2ccccc23)C[C@@H](c2ccc3c(c2)OCO3)C1 | 36.8% (inactive) |
| FC(F)(F)c1ccc(C2[C@H]3CN(CC4CCCCC4)[C@H](c4ccccc4)C34CC2(c2cccnc2)C4)cc1 (some centres undefined) | 58% (inactive) |
| c1ccc(C2[C@H]3CN(CC4CCCCC4)[C@H](c4ccccc4)C34CC2(c2ccccc2)C4)cc1 (some centres undefined) | 2.3% (inactive) |
| CC(C)(C#CCCCCC#CC(C)(C)[N+](C)(C)C)[N+](C)(C)C | -2.46% (inactive) |

| Compound | inhibition |
| --- | --- |
| Cc1ccc(C(=O)/C=C/C(=O)O)cc1 | -2.7% (inactive) |
| Cc1ccc(/C=C/C(=O)c2ccc(C)cc2)cc1 | -12.1% (inactive) |
| Cc1cc(Nc2ccc(C(=O)O)cc2)n2nc(C)nc2n1 | -2.73% (inactive) |
| O=C(Nc1ccccc1)c1nc2ccccc2s1 | 23.7% (inactive) |
| O=C(COc1ccccc1)Nc1nnc(-c2ccccc2Cl)o1 | 28.7% (inactive) |
| OC1CCCN(Cc2nc(Cc3ccccc3Cl)no2)C1 (centres undefined) | -6.97% (inactive) |
| CCCCC[C@@H](O)c1cc2ccccc2c(=O)o1 | -0.25% (inactive) |
| O=C(O)c1ccccc1Nc1cccc(OCc2ccc3ccccc3n2)c1 | -1.2% (inactive) |
| CCc1ccc2c(c1)C(c1ccc(N3CCOCC3)cc1)=NNC(c1ccncc1)=N2 | 44.4% (inactive) |
| CCOC(=O)C1CCCN(C(=O)CCCn2c(=O)c3cccn3c3cccnc32)C1 (centres undefined) | 1.46% (inactive) |
| Cc1ccc(N2CC(C(=O)N3CCC(C(=O)Nc4ccc(Br)cc4)CC3)CC2=O)cc1 (centres undefined) | 32.6% (inactive) |
| CCc1ccc(N=c2c([N+](=O)[O-])nn(-c3ccccc3)n2O)cc1 | 64.6% (inactive) |
| COc1ccccc1N=c1c2c([N+](=O)[O-])cc([N+](=O)[O-])cc2n(O)n1-c1ccccc1OC | -0.38% (inactive) |
| COc1ccc(C(=O)N(CC2CCCO2)C(C(=O)NC2CCCC2)c2ccc(C)cc2)cc1OC (centres undefined) | -13.5% (inactive) |
| COc1ccc(C(=O)CN2CC(C)SC2=Nc2ccc(Cl)cc2)cc1 (centres undefined) | 13.6% (inactive) |
| O=C1O/C(=C/c2ccccc2)c2ccccc21 | 4.48% (inactive) |
| CN(C)/C=C1/OC(=O)C(C#N)=C1c1ccc(Cl)cc1 | -3.95% (inactive) |
| O=C1CC(c2ccc(Cl)cc2)CC(=O)C1CS(=O)(=O)c1ccccc1 (centres undefined) | 5.94% (inactive) |
| CCC(=O)N1N=C(c2ccc(NS(=O)(=O)c3ccccc3)cc2)CC1c1ccco1 (centres undefined) | 1.78% (inactive) |
| CCn1c(=O)c2c(nc3n2CCCN3CCc2ccccc2)n(C)c1=O | 6.27% (inactive) |
| Cc1nc(N)nc(Cl)c1Cc1ccc(Cl)cc1 | 0.95% (inactive) |
| COc1ccc(Cc2c(C)nc(N)nc2Cl)cc1 | 8.87% (inactive) |
| COc1cc(OC)cc(C(=O)NCC(=O)OCC(=O)N2CCc3ccccc32)c1 | 5.39% (inactive) |
| Cc1cc2c(nn1)CCc1c-2no[n+]1[O-] | -1.95% (inactive) |

| Compound | inhibition |
| --- | --- |
| O=C(CN1CCN(c2nc(-c3ccccc3)cs2)CC1)Nc1ccc2c(c1)OCO2 | -7.77% (inactive) |
| O=C(CN1CCN(c2ncccn2)CC1)NCc1ccc2c(c1)OCO2 | -8.33% (inactive) |
| O=C1C2CC=C(Cl)CC2C(=O)N1CC1Cc2ccccc2CO1 (centres undefined) | -2.11% (inactive) |
| N#Cc1cccc(NC(=O)CCc2ccc(S(=O)(=O)N3CCOCC3)cc2)c1 | 2.35% (inactive) |
| CCOc1ccc(CCNC(=O)C2CCN(c3nnc(-n4cccc4)s3)CC2)cc1 | -2% (inactive) |
| CCOc1ccc2nc(N3CCCC(C(=O)NCCCN4C(C)CCCC4C)C3)sc2c1 (centres undefined) | 6.54% (inactive) |
| OCC[C@H]1C[C@@H](O)[C@H](O)[C@@]2(Cc3ccccc3CO2)O1 | -8.04% (inactive) |
| O=C(CSc1nnc(Nc2ccccc2F)s1)NC(=O)CN1CCCC1=O | -10.7% (inactive) |
| COc1ccc(OCc2cccc(C(=O)NN)c2)cc1 | 5.13% (inactive) |
| Cc1nn(Cc2cccc(C(=O)Nn3cc([N+](=O)[O-])cn3)c2)c(C)c1[N+](=O)[O-] | 10.2% (inactive) |
| CC1CCN(C(=O)Cn2nnc(-c3ccccc3)n2)CC1 | 5.98% (inactive) |
| Cc1ccsc1/C=C1\SC(N2CC(C)OC(C)C2)=NC1=O (centres undefined) | 67.9% (inactive) |
| CC(C)(C)c1ccc(/C=C2/SC(N3CCCC3)=NC2=O)cc1 | 24.7% (inactive) |
| O=C1N=C(N2CCCC2)S/C1=C\c1ccccc1 | 0.89% (inactive) |
| Cc1ccsc1/C=C1/SC(N2CC(C)OC(C)C2)=NC1=O (centres undefined) | 68.3% (inactive) |
| COC(=O)C(CCCN1C(=O)c2ccccc2C1=O)(NC(C)=O)c1nnn(C)n1 (centres undefined) | -2.74% (inactive) |
| COC(=O)c1cccc(-c2noc(-c3ccccc3F)n2)c1 | -2.87% (inactive) |
| Cc1cccc(NC(=O)c2sccc2-n2cccc2)c1C | 6.88% (inactive) |
| Cc1ccc(NC(=O)c2sccc2-n2cccc2)c(Cl)c1 | 4.85% (inactive) |
| Cc1ccc2cc(CN(c3ccccc3C)S(=O)(=O)c3ccccc3)c(=O)[nH]c2c1 | 11.1% (inactive) |
| CNC(=O)c1ccsc1NC(=O)c1ccccc1 | -14.7% (inactive) |
| Nc1sccc1C(=O)c1ccccc1 | -3.41% (inactive) |
